The results in this text go back to PubChem BioAssay (NCI).

Compounds without any hit were thinned out: in the full panel of roughly 83,000, 20% have a hit.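 Each cell line was grown in a 96-well plate and treated with one concentration of compound for 48 hours. Values below 10 were considered active.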 Values without a mark were called inactive. Activity calls are given as the source filed them.

For the assay, the system named is HOP-62 NSCLC. Briefly: NCI-60 one-dose screen, 48 h (100 = growth as untreated, 0 = no growth, -100 = all killed). The settings on record: 10 µM unless noted. The protocol:
Growth inhibition of the HOP-62 human Non-Small Cell Lung tumor cell line is measured as a screen for anti-cancer activity. Cells are grown in 96 well plates and exposed to the test compound for 48 hours. Compounds are tested at a single concentration, which is 10^-5 M for most compounds. The reported endpoint is percent growth (GI% or GIPRCNT), where numbers from 0 - 100% represent growth inhibition, and numbers from -100% - 0 represent cell death. For example, a value of 40 represents 60% growth inhibition. A value of 0 means no net growth occurred over the course of the experiment. A value of -40 indicates 40% of cells at the beginning of the experiment died by the end of the experiment. A value of -100 means all cells are dead at the end of the experiment.
NCI-60 Human Tumor Cell Lines Screen was performed using the standard one-dose NCI protocol, which is described in more detail at https://dtp.cancer.gov/discovery_development/nci-60/default.htm.
Compounds with GIPRCNT values below 10 were considered active. Activity score was based on GIPRCNT using the following formula: […]
Score is 0 for GIPRCNT values of 100 or above, 50 for GIPRCNT values of 0, and 100 for GIPRCNT values of -100.
Consider `O=C(/C=C/c1cn(-c2ccccc2)nc1-c1ccc(Cl)cc1)c1ccc(F)cc1`, for which the growth was 102%. Consider `Oc1c(I)cc(I)cc1CNCc1ccccn1`, for which the growth was 28.3%.

For the compound `C#CCOC(=O)/C=C/c1cn(-c2ccccc2)nc1-c1ccc(OC)cc1`, the growth is 93%. In the case of `CCCCC1=C(P(=O)(O)O)N[C@H](C(=O)O)CS1` it was 89.4%; in that of `CC(=O)n1nc(C(=O)OC(C)(C)c2ccccc2)c2ccccc21`, 97.3%; in that of `CCC(C)(C)C(=O)O[C@H]1C[C@@H](C)C=C2C=C[C@H](C)[C@H](CC[C@@H]3CC(SCCN)CC(=O)O3)[C@H]21` (stereo not given in full), 98.9%. As to `CCOc1nc(-c2ccccc2)cc2c(O)c(C(=O)N/N=C/c3ccccc3)[nH]c(=O)c12`, the growth was 115%. In the case of `COc1ccc(-c2ccc(=O)oc2-c2cc(OC)c(OC)c(OC)c2)cc1O` it was -29% (active).

Consider `CN1C(=O)/C(=C\c2nc([P+](c3ccccc3)(c3ccccc3)c3ccccc3)c(N3CCOCC3)o2)SC1=S`, for which the growth was 97.9%. With `COc1ccc(Nc2ncc(Br)c(NCCCNC(=O)c3cccs3)n2)cc1` the figure was 22.6%; with `CCOC(=O)c1c(NC(=O)c2cccc(C(F)(F)F)c2)sc2c(CN(C)C)c(O)ccc12`, 96.7%. With `O=S(=O)(Nc1cc(Cl)ccc1Cl)c1ccc(-c2cnc(C3CC3)o2)cc1` the figure was 39.8%; with `c1ccc2cc(C[n+]3ccn(CCCCCCCCCCn4cc[n+](Cc5ccc6ccccc6c5)c4)c3)ccc2c1`, -4.86% (active).

Turning to `CS(=O)(=O)Nc1cc(-c2ccc3ncnc(Nc4ccc5c(cnn5Cc5cccc(F)c5)c4)c3c2)cnc1Cl`, the growth was 9.82% (active).

On to `C=CC(=O)N1CCN(c2cccc(Oc3nccc(Nc4nnc(-c5ccc(Br)cc5)s4)n3)c2)CC1`, for which the growth is 62.2%. With `O=C(/C=C/c1cccc(Cl)c1)c1cccc(OCCCOc2cccc(C(=O)/C=C/c3cccc(Cl)c3)c2)c1`, the growth is 102%.

Regarding `O=C(Nc1ccccc1O)c1ccc(CNC(=O)c2sccc2Nc2ccnc(C(F)(F)F)c2)cc1`, the growth was 65.6%. In the case of `CC1CN(S(=O)(=O)c2oc(-c3ccc(Cl)cc3)nc2C#N)CC(C)O1` (stereo not given) it was 101%; in that of `CC/C(=C(/c1ccc(Cl)cc1)c1ccc(OCCN2CCCCC2)cc1)c1ccc(OC)cc1`, 86.8%; in that of `COc1ccc(/C=C/C(=O)c2cccc(OCCCCOc3cccc(C(=O)/C=C/c4ccc(OC)c(OC)c4)c3)c2)cc1OC`, 72.8%.

Consider `O=C1NC2(Nc3ccccc31)C(=O)Nc1c(Cl)cc(Cl)cc12` (stereo not given), for which the growth is 84.7%. `CNC(=O)c1[nH]cc(-c2ccc(OC)cc2)c1-c1cc(OC)c2c(c1OC)OCO2`: the growth is 85.3%. Regarding `CN(/C(N)=N/N=C/c1c2ccccc2cc2ccccc12)C1CCCCC1`, the growth is 75.8%. In the case of `Cc1ccc(C[P+](c2ccccc2)(c2ccccc2)c2ccccc2)cc1` it was 13.5%; in that of `COCCOc1cc2ncnc(N3CCN(c4cc(S(C)(=O)=O)c(C)cc4Cl)CC3)c2cc1OCCOC`, 100%. For the compound `O=C1C(=O)N(Cc2ccc(-c3ccccc3)cc2)c2ccc(OC(F)(F)F)cc21`, the growth was 37.5%.

As to `OCCn1cc(-c2nc(-c3c[nH]c4ncccc34)cs2)c2ccccc21`, the growth is 74.7%. Take `O=C(Nc1cccc(Cl)c1)Nc1cccc(Cn2c(=O)[nH]c3ccc(Oc4ncccn4)cc3c2=O)c1`: the growth was 64.8%. In the case of `CCCCCCC12CCC(=O)N1CCc1cncn12` (stereo not given) it was 100%; in that of `COc1cc2c(c(OC)c1OC)CCC(c1cccc(C(=O)Nc3cccc(Cl)c3)c1)O2` (stereo not given), 79.6%; in that of `COC(=O)[C@]1(C)CCC[C@]2(C)[C@H]3C[C@H]4C(C(C)C)=C[C@]3(CC[C@H]21)[C@@H]1C(=O)CC[C@H](OCCC#N)[C@@H]14`, 95%. With `CC(C)c1ccc(C(=O)Nc2nc3ccc(O)c(CN(C)C)c3s2)cc1` the figure was 93.4%; with `C=C(C)[C@@H]1CC[C@]2(C(=O)O)CC[C@]3(C)[C@H](CC[C@@H]4[C@@]5(C)CCC(NC(=O)c6cccc(OC(C)=O)c6OC(C)=O)C(C)(C)[C@@H]5CC[C@]43C)[C@@H]12` (stereo not given in full), -14.6% (active).

Take `O=c1[nH]c(-c2ccccc2)nc2sc3cc(O)ccc3c12`: the growth was 105%. With `N#Cc1nc(-c2ccccc2)oc1S(=O)(=O)N1CCN(c2ccccc2)CC1` the figure was 104%. With `O=C(Nc1ccc(Oc2cccc(F)c2)c(Cl)c1)c1cccnc1` the figure was 34%; with `COc1ccc(-c2ccc(-c3ccc(C(=N)N)cc3)s2)cc1Cl`, 34.5%. Take `CC(C)=CC(=O)OCC(=O)O[C@@H]1C[C@]2(C(C)C)O[C@@]1(C)[C@@H]1CC[C@@H](C)[C@H]1[C@@H]2OC(=O)/C=C/c1ccccc1`: the growth was 96.7%. With `CSc1nc2ncc([N+](=O)[O-])c(=O)n2[nH]1` the figure was 98.8%; with `COc1ccc(Cc2cnc(NC(=O)c3cc(C)oc3C)s2)cc1`, 53%.
